Structures are written as SMILES. Where “and” joins values, the source holds several entries; their conditions need not be identical. Equal values may be shown once. Results filed as inconclusive are left out. Entries that show only a call come without a potency. Calls of active or inactive are those of the source. Calls come from the whole dose curve; as a rule, active = well fitted cell-killing curve with a large enough effect in the repeat runs; inconclusive = weak or mixed curves; inactive = flat fitted curve, though single readings scatter.
Potency is the fitted concentration of half-maximal effect.

This experiment can be described thus: qHTS assay to identify small molecule antagonists of the estrogen receptor beta (ER-beta) signaling pathway - cell viability counter screen (AID 1259382). Note: nearly all actives have a fitted effect of over 55% in size. The following applies: ER-beta-UAS-bla HEK293T viability, CellTiter-Glo luminescence, 16 h; series mostly up to 92.4 µM. The text has this: U.S. Tox21 Program National Center for Advancing Translational Sciences [NCATS] NIH Chemical Genomics Center [NCGC] U.S. Environmental Protection Agency [EPA] National Institutes of Environmental Health Sciences [NIEHS] National Toxicology Program [NTP] U.S. Food and Drug Administration [FDA] Tox21 Assay Overview: Estrogen receptor (ER), a nuclear hormone receptor, plays an important role in development, metabolic homeostasis and reproduction. Two subtypes of ER, ER-alpha and ER-beta, have similar expression patterns with some uniqueness in both types. Endocrine disrupting chemicals (EDCs) and their interactions with steroid hormone receptors like ER causes disruption of normal endocrine function. To identify the compounds that inhibit ER signaling, an ER-beta-UAS-bla GripTite cell line (Life Technologies, Madison, WI, USA) containing a beta-lactamase reporter gene under the control of an UAS response element was used to screen Tox21 10K compound library. The cytotoxicity of the Tox21 compound library against the ER-beta-bla cell line was tested in parallel by measuring the cell viability using CellTiter-Glo assay in the same wells.
Tox21 Assay Protocol Summary: ER-beta-UAS-bla HEK293T cells were dispensed at 2,000 cells/4 uL of assay medium containing 2% charcoal stripped FBS per well into black wall/clear-bottom 1536-well plates using a Multidrop Combi (ThermoFisher Scientific, Waltham, MA) dispenser. After the assay plates were incubated at a 37C and 5% CO2 for 6 hr, 23 nL of compounds dissolved in DMSO, positive controls or DMSO only was transferred to the assay plate by a Pintool station (Kalypsys, San Diego, CA), followed by addition of 1 uL (1nM as final concentration) of 17-beta-estradiol (E2) in assay medium using a Flying Reagent Dispenser (FRD, Aurora Discovery, San Diego, CA). The plates were incubated at 37C and 5% CO2 for 16 hr. Then 1 uL of LiveBLAzer B/G FRET substrate was added using a Flying Reagent Dispenser, the plates were incubated at room temperature for 2 hours, and fluorescence intensity was measured by an Envision plate reader (PerkinElmer, Shelton, CT). For cell viability readout that measures cytotoxicity, 4 uL/well of CellTiter-Glo reagent was added into the assay plates using a FRD. After 30 min incubation at room temperature, the luminescence intensity in the plates was measured using a ViewLux (PerkinElmer) plate reader.
For orientation: qHTS replaces the single test concentration by a dilution series.
For the compound `CC(c1ccccc1)(c1ccc(O)cc1)c1ccc(O)cc1`, the Potency is 61.1 µM (active).
As for `OC(Cc1ccccc1Cl)(Cn1[nH]cnc1=S)C1(Cl)CC1` (centres undefined), the Potency result is “inactive”.
With `CO/C=C(/C(=O)OC)c1ccccc1Oc1cc(Oc2ccccc2C#N)ncn1`, the Potency is 54 µM (active).
Same read-out and setting: to `Cc1nnc2n1-c1sc(CCc3ccc(CC(C)C)cc3)cc1C(c1ccccc1Cl)=NC2C` (centres undefined) belongs 33.5 µM (active).
`O=C(c1ccccc1)C(Cl)Cl`: the Potency entry was “inactive”.
For `Clc1ccccc1-c1ccccc1Cl`, the Potency entry was “inactive”.
On to `c1ccc2c(c1)Sc1ccccc1N2CC1CN2CCC1CC2` (centres undefined), for which the Potency was 21.1 µM (active).
As for `ClC(Cl)=C(c1ccc(Cl)cc1)c1ccccc1Cl`, the Potency result was “inactive”.
In the case of `O=[N+]([O-])c1c(Cl)c(Cl)cc(Cl)c1Cl`, the Potency entry was “inactive”.
As to `CCOC(=O)C(O)(c1ccc(Cl)cc1)c1ccc(Cl)cc1`, the Potency entry was “inactive”.
As to `COc1ccc(C(c2ccc(OC)cc2)C(Cl)(Cl)Cl)cc1`, the Potency entry is “inactive”.
For `CN1CSC(=S)N(C)C1`, the Potency was 9.64 µM (active) and 8.61 µM (active).
In the case of `CCN(CC)C(=O)Cl`, the Potency entry was “inactive”.
`Cc1cc(C(C)(C)c2ccc(O)c(C)c2)ccc1O`: the Potency entry is “inactive”.
Consider `CNC(=O)Oc1cc(C)c(SC)c(C)c1`, for which the Potency entry was “inactive”.
`N#Cc1cc([N+](=O)[O-])ccc1N`: the Potency entry was “inactive”.
As to `Cc1cc(C)c(C(=O)P(=O)(c2ccccc2)c2ccccc2)c(C)c1`, the Potency is 61.1 µM (active).
On to `Cc1ccc2nc3sc(=O)sc3nc2c1`, for which the activity change, negative = cytotoxicity was -3.52% [at 19 µM] (inactive).
Regarding `C[C@]12CC[C@@H](O)C[C@@H]1CC[C@@H]1[C@@H]2CC[C@]2(C)C(=O)CC[C@@H]12`, the Potency is 43.3 µM (active).
